Experimental data from the supplement of paper PMC11732987, “Enantioselective OTUD7B fragment discovery through chemoproteomics screening and high-throughput optimisation” (Communications Chemistry, 2025).

biological target: COPS5 (UniProt Q92905); test: log2 ratio of Biotin-Ahx-Ub-VS probe labelling (fragment/DMSO); higher = less target engagement (more negative = stronger competition), active = hit call of the paper (q ≤ 0.05, log2 ratio ≤ -1); settings: compound concentration: 200 uM; treatment time: 3 h
Sequence (Q92905 whole entry, looked up, the tested form may be a part): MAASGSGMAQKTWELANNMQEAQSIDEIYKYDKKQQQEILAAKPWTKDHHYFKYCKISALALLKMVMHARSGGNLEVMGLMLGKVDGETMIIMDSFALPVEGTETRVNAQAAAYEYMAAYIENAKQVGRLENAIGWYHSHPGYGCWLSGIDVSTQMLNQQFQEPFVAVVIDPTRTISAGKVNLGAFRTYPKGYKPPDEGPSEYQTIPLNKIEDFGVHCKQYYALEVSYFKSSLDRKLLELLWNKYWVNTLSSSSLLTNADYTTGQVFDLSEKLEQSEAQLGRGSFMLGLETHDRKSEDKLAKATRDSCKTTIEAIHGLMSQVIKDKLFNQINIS
Procedure: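 Competitive ABPP in HEK293T cell lysate. Lysates were treated with each chloroacetamide fragment at 200 µM for 3 h, then with Biotin-Ahx-Ub-VS (0.5 µM, 1 h), NeutrAvidin-enriched and analysed by diaPASEF LC-MS/MS. Protein LFQ was median-normalised; average log2 ratio is fragment/DMSO from an unpaired t-test (n=3 treated, n=44 DMSO). Hits: q ≤ 0.05, log2 ratio ≤ -1, unique peptides ≥ 2.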

| SMILES | log2 ratio of Biotin-Ahx-Ub-VS probe labelling |
| --- | --- |
| O=C(CCl)NC1CCCCNC1=O (configuration not stated) | 0.0739 (inactive) |
| Cl.Cn1ncc2c1CCCC2NC(=O)CCl (configuration not stated) | -0.0371 (inactive) |
| CC(C)n1nccc1NC(=O)CCl | 0.0761 (inactive) |
| Cc1ncc2c(n1)CCN(C(=O)CCl)C2 | 0.163 (inactive) |
| Cl.Cn1cnc2cc(CNC(=O)CCl)ccc21 | -0.125 (inactive) |
| O=C(CCl)N1CCN2C(=O)CCC2C1 (configuration not stated) | 0.141 (inactive) |
| CCN(Cc1ccc(C#N)cc1F)C(=O)CCl | -0.0333 (inactive) |
